This is an account of results in PubChem BioAssay.

The structures appear in SMILES notation. Calls of active or inactive are those of the source.

The subject of assay [1] is Plasmodium falciparum Sir2 (PF13_0152, Sir2A). Nature of the assay: pfSir2 binders on small-molecule microarrays, primary screen, biochemical, small-molecule microarray, 635 nm fluorescence (AID 1098).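 Note: score merges spot fluorescence intensity with its signal-to-noise ratio.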 Particulars: small-molecule microarray binding, fluorescence 635 nm; higher = more signal.
Assay [2] in a line: small-molecule microarray binders of probe aDKK1, primary screen, biochemical, biotinylated probe, 635/667 nm fluorescence (AID 1099).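 Note: score merges 667nm spot fluorescence with signal to noise across triplicate slides; reference of the scale not given here.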 Particulars: higher = more signal.
A short description of assay [3]: small-molecule microarray binders of probe aCHRDL2, primary screen, biochemical, biotinylated probe, 635/667 nm fluorescence (AID 1100). To be noted: higher = more signal.
Assay [4] is described as follows: splicing luciferase reporter signal modulators, primary screen, spliceosome inhibition project, cell-based, HEK293, splice +/- reporter (AID 1101).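 Note: HEK293 cells carrying a splicing-competent luciferase reporter gene; test concentration not given here.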 Particulars: luminescence, 24 h, higher = more signal, called active from +8 up or from −8 down. A general note: A reporter such as luciferase makes a cellular process visible.
The target in assay [5] is Fibroblast growth factor 10 (Homo sapiens) (UniProt O15520). The assay can be described thus: FGF10 binders on small-molecule microarrays, primary screen, biochemical, small-molecule microarray, 635 nm fluorescence (AID 1102). Particulars: FGF10 binding, fluorescence 635 nm, higher = more signal.
The subject of assay [6] is glycogen synthase kinase-3 (GSK3A per assay name; protocol says GSK3B). The assay can be described thus: GSK3 binders on small-molecule microarrays, primary screen, biochemical, small-molecule microarray, 635 nm fluorescence, GSK3A (AID 1103). Note: the record names both GSK3A and GSK3B. Particulars: small-molecule microarray binding, fluorescence 635 nm; higher = more signal.
The target of assay [7] is Epidermal growth factor receptor (Homo sapiens) (UniProt P00533). Nature of the assay: EGFR binders on small-molecule microarrays, primary screen, biochemical, small-molecule microarray, 635 nm fluorescence (AID 1104).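 Note: score merges 667 nm emission intensity with spot signal to noise over triplicate slides.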 Particulars: EGFR binding, higher = more signal.
The target in assay [8] is Follistatin-related protein 3 (Homo sapiens) (UniProt O95633). Nature of the assay: FSTL3 binders on small-molecule microarrays, primary screen, biochemical, small-molecule microarray, 635 nm fluorescence (AID 1105).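 Note: score merges emission near 667 nm and signal to noise per printed spot across three slides.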 Particulars: FSTL3 binding, higher = more signal.
In assay [9] the target is Dickkopf-related protein 1 (Homo sapiens) (UniProt O94907). Nature of the assay: DKK1 binders on small-molecule microarrays, primary screen, biochemical, small-molecule microarray, 635 nm fluorescence scan (AID 1106).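 Note: score merges emission near 667 nm with signal to noise over three replicate slides.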 To be noted: DKK1 binding, higher = more signal.
The test system of assay [10] is Inhibin beta A chain (activin A). Nature of the assay: INHBA (activin A) binders on microarrays, primary screen, biochemical, small-molecule microarray, 635 nm fluorescence scan (AID 1107).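 Note: mouse activin A protein probed at 4.33 µg/mL on printed slides; score merges bound-protein fluorescence near 667 nm with spot signal-to-noise.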 Particulars: small-molecule microarray binding, higher = more signal.

Epidermal growth factor receptor (Homo sapiens), sequence (P00533 whole entry, looked up): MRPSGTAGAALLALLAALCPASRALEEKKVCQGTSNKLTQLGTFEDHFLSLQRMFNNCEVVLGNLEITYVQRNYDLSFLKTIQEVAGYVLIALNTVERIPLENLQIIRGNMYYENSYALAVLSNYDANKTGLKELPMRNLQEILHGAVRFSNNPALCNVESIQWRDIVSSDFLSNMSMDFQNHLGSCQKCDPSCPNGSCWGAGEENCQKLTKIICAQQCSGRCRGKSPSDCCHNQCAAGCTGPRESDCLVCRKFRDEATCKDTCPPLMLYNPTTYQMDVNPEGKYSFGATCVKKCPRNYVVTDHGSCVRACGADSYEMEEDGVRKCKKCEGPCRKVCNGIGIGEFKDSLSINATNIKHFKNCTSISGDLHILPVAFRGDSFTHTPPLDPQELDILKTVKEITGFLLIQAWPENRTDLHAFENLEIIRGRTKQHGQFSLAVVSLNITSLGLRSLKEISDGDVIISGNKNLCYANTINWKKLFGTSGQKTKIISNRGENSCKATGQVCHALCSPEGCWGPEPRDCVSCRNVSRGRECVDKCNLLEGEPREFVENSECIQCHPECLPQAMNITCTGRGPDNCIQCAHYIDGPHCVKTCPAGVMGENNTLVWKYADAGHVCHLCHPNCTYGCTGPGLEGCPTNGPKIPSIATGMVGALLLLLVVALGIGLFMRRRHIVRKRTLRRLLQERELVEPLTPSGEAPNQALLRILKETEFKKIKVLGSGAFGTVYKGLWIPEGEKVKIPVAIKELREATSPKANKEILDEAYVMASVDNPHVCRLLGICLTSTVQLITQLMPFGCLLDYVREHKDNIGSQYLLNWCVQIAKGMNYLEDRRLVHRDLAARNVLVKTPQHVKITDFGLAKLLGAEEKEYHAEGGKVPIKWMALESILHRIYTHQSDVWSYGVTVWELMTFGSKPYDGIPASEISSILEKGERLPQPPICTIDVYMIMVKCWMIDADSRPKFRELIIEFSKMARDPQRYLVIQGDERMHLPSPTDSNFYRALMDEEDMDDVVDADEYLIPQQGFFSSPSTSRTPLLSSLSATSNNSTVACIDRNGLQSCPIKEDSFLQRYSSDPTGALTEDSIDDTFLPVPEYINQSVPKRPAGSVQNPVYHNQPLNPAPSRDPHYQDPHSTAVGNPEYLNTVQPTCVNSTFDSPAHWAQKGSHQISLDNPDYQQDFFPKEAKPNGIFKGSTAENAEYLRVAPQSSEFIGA
Fibroblast growth factor 10 (Homo sapiens), sequence (O15520 whole entry, looked up): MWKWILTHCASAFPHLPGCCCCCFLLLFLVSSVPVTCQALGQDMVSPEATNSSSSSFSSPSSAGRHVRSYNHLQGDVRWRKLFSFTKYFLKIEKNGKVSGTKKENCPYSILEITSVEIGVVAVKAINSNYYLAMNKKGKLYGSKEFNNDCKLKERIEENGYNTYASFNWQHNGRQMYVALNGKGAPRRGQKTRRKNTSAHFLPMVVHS
Dickkopf-related protein 1 (Homo sapiens), sequence (O94907 whole entry, looked up): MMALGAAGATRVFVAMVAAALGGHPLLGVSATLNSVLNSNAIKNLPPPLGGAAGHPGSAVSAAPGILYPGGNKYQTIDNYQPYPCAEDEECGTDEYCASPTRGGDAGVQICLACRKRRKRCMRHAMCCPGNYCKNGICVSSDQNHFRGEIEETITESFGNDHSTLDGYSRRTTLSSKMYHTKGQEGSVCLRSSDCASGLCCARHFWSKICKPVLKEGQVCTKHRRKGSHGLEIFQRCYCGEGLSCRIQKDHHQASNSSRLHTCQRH
Follistatin-related protein 3 (Homo sapiens), sequence (O95633 whole entry, looked up): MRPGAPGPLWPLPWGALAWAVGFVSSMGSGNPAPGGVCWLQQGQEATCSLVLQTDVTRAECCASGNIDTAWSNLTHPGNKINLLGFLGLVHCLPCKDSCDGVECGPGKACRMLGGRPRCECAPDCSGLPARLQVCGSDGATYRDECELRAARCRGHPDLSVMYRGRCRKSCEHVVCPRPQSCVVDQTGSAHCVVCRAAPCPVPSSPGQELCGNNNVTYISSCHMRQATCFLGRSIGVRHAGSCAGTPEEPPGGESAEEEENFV

For the molecule `C=CC[C@@]1(C(=O)N(C)C)N=C(c2ccc(OCCCO)cc2)O[C@@H]1c1ccccc1N=[N+]=[N-]`, the composite z-score was 1.59 in [1]; 1.33 in [2]; 1.35 in assay [3]; 0.826 in assay [5]; 1.2 in assay [6]; 0.145 in assay [7]. Besides, the composite z-score in assay [8] turned out to be 0.884; in assay [9], 0.368; in assay [10] it was 0.636. Further, the z-score in assay [4] was -1.2 (inactive).
Take `CN(C)CCCNC(=O)[C@@]1(c2ccc([N+](=O)[O-])cc2)CC(=O)N(C2CCCCC2)[C@@H]1c1ccc(CO)cc1`: the composite z-score in [1] is 0.762; in assay [2], 0.0157; in assay [3] it was 0.759; in assay [5] it was -0.105; in [6], -0.148; in assay [7] it was -0.364. Further, the composite z-score in assay [8] was 0.156; in assay [9] it was -0.236; in [10], 1.27. Further, the z-score in assay [4] is 0.315 (inactive).
Turning to `O=C1NC(=O)C2C1C=CC(C(O)C(c1ccccc1)c1ccccc1)N2Nc1ccc(Cl)cc1Cl` (stereo not given), the composite z-score in assay [1] is 0.496; in [2], 0.824; in assay [3], 1.11; in assay [5], 0.554; in assay [6] it was 0.0932; in [7], -0.261. For the same molecule, the composite z-score in assay [8] was 0.908; in assay [9], -0.737; in assay [10], 0.974. For the same molecule, the z-score in assay [4] is 1.44 (inactive).
Consider `COc1ccc(C(=O)Nc2ccc(CN3C(=O)[C@@]4(O[C@@H](CCn5cc([C@H](O)c6ccccc6)nn5)[C@H]([Si](C)(C)c5ccc(OC)cc5)[C@H]4C)c4ccccc43)cc2)cc1`, for which the composite z-score in assay [1] was 0.834; in assay [2], -0.0682; in assay [3], 0.512; in assay [5], -0.0022; in [6] it was 0.054; in assay [7], -0.591. For the same molecule, the figures for the composite z-score in [8], in assay [9] and in [10] were 0.183, -0.347 and 0.975, respectively. Also, the z-score in assay [4] is -1.06 (inactive).
As to `CN(C)C(=O)[C@@]1(Cc2ccccc2CN=[N+]=[N-])N=C(c2ccc(OCCCO)cc2)O[C@H]1c1ccccc1`, the composite z-score in assay [1] is 1.67; in [2], -0.274; in [3], 1.01; in assay [5], 1.21; in assay [6], 0.585; in assay [7] it was -0.333. Also, the composite z-score was -0.283 in assay [8], -0.766 in assay [9] and 0.823 in [10]. In addition, in [4], the z-score is 0.249 (inactive).
On to `C#CCNC(=O)[C@H](Cc1ccccc1)NC(=O)CCC(=O)O`, for which the composite z-score is -0.759 in assay [1]; -0.397 in assay [2]; -0.205 in [3]; -0.688 in assay [5]; -1.14 in [6]; -0.659 in [7]. Further, the composite z-score in assay [8] was -1.22; in assay [9], -0.447; in assay [10] it was 0.735. Further, the z-score in assay [4] was -0.222 (inactive).
On to `COc1ccc([Si](C)(C)[C@H]2[C@H](CC(=O)N3CCC[C@H]3CO)O[C@@]3(C(=O)N(Cc4cccc(N5C(=O)c6cccc7cccc5c67)c4)c4ccccc43)[C@@H]2C)cc1`, for which the composite z-score in assay [1] was 1.45; in assay [2], -0.109; in assay [3], -0.098; in assay [5], 1.29; in assay [6], 0.483; in assay [7], 0.761. Moreover, the composite z-score in assay [8] was found to be 1.25; in [9], 0.892; in assay [10], 0.459. In addition, the z-score in [4] was 0.685 (inactive).
As to `COC(=O)[C@@]1(Cc2ccc(F)cc2)[C@@H]2[C@@H](CC(=O)[C@H]2CC(=O)C(=O)N(C)C)CN1C(=O)c1ccccc1`, the composite z-score turned out to be 0.532 in assay [1]; 1.21 in assay [2]; 1.19 in assay [3]; 0.849 in assay [5]; 1.09 in assay [6]; 0.251 in assay [7]. For the same molecule, the composite z-score in [8] was 1.32; in assay [9], -0.598; in [10] it was 0.793. For the same molecule, the z-score in assay [4] is -0.191 (inactive).
`CN(C)C(=O)[C@]1(Cc2ccccc2CN=[N+]=[N-])N=C(c2ccc(OCCCO)cc2)O[C@@H]1c1ccccc1CN=[N+]=[N-]`: the composite z-score in assay [1] is 0.0579; in [2], 0.423; in [3] it was 0.708; in assay [5] it was 1.17; in assay [6], 1.32; in assay [7], -0.0263. Also, the composite z-score in [8] is 1.18; in [9], -0.38; in [10], 0.844. Moreover, the z-score in assay [4] is 0.646 (inactive).
Regarding `Cc1ccc(C(C)CC(O)C2C=CC3C(=O)N(c4ccccc4)C(=O)C3N2Nc2ccc([N+](=O)[O-])cc2)o1` (stereo not given), the composite z-score was 0.883 in assay [1]; -0.199 in assay [2]; 0.904 in [3]; 0.938 in assay [5]; 1.27 in assay [6]; 0.152 in assay [7]. Also, the composite z-score amounted to 0.904 in assay [8], 0.0201 in assay [9] and 0.77 in assay [10]. Also, in assay [4], the z-score is 0.907 (inactive).
As to `C=CCOC(=O)[C@@H]1[C@H]2C(=O)O[C@H](c3ccccc3)[C@H](c3ccccc3)N2[C@H](c2ccc(OCCOC(=O)[C@@H]3C[C@@H]4C(=O)N[C@@H](CCCCN(C)C)C(=O)N4[C@@H]3c3ccc(O)cc3)cc2)[C@@]12C(=O)Nc1ccc(I)cc12`, the composite z-score was 1.14 in assay [1]; -0.0242 in assay [2]; 0.0749 in assay [3]; 0.767 in assay [5]; 1.13 in assay [6]; 1.01 in [7]. Also, the composite z-score was determined as 1.04 in assay [8], 1.11 in assay [9] and 0.347 in assay [10]. In assay [4], the z-score was -0.0143 (inactive).
With `Cc1ccc(S[C@]2(C(=O)NC3CC3)CC(=O)N(C3Cc4ccccc4C3)[C@@H]2c2ccc(CO)cc2)cc1`, the composite z-score is 1.65 in assay [1]; 0.245 in assay [2]; 0.806 in assay [3]; -0.451 in [5]; -0.15 in assay [6]; -0.876 in [7]. Besides, the composite z-score in assay [8] was -0.809; in assay [9], -1.02; in [10], -0.139. Further, the z-score in assay [4] was -0.983 (inactive).
